This is one part of a sample in which hits are shown more often than they occur.
PTAP-TSG101 blk = qHTS Validation Assay for Inhibitors of HIV-1 Budding by Blocking the Interaction of PTAP/TSG101: Sytravon Library Screen; Fluorescence polarization, FITC-PTAP peptide/Tsg101, 20 min; 44,000 tested, under 10 active; Tumor susceptibility gene 101 protein (Homo sapiens), Q99816; AID 1347069, 2019; Potency, µM (titrated, usually from 115 µM), usual class: inhibitors; also: potency is read from the fitted curve at half-maximal effect; 0% is about no effect
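Compounds pinned into 10 uM Tsg101 binding domain, then 50 nM FITC-PTAP peptide added in pH 7.5 HEPES buffer; FP read after 20 min, room temperature. Total S+P intensity flags fluorescent compounds; active cut-off <25 µM, efficacy <60%.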
NTMT1 inh = Primary qHTS for Inhibitors of N-terminal methyltransferase 1 (NTMT1): MTaseGlo Assay; NTMT1 MTase-Glo SAH luminescence, purified enzyme; Potency, µM (titrated, usually from 114 µM), without a hit: top-dose activity change, negative = inhibition, most hits filed as inhibitors; 2.5% of 59,000 active; AID 1645870, 2021;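 also: potency is read from the fitted curve at half-maximal effect; plate controls were DMSO vehicle for no effect and no enzyme for full effect; nearly all actives have a fitted effect of over 65% in size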
Target sequence (Q9BV86 whole entry, looked up): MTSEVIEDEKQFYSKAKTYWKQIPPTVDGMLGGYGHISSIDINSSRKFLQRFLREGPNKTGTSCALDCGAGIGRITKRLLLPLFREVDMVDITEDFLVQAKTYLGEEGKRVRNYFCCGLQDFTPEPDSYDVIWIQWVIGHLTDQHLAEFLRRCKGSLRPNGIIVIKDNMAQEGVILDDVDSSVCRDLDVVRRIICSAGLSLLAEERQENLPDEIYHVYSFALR
FH mod = Identification of activators of human fumarate hydratase by quantitative high-throughput screening | Fumarate hydratase, mitochondrial (Homo sapiens), P07954 | FH coupled MDH/diaphorase resazurin fluorescence, 15 min | Potency, µM (top dose mostly 79.9 µM), for inactives: at the top dose activity change, negative = inhibition, hits mostly inhibitors | 0.22% of 54,000 active | AID 1347055, 2019; also: potency is read from the fitted curve at half-maximal effect; % is scaled to controls: 0 for no effect and ±100 for the full control effect; the screen sought activators but most active calls are inhibition curves; nearly all actives have a fitted effect of over 45% in size
GALK inhibitor = qHTS Assay for Inhibitors of Human Galactokinase (GALK): NCGC Sytravon Library Screen | P51570 | recombinant GALK, Kinase-Glo ATP luminescence, 1 h | Potency, µM (series often up to 57.5 µM), for inactives: at the highest dose activity, negative = inhibition, most hits filed as inhibitors | 44,000 tested, under 10 active | AID 1347072, 2019;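 also: plate controls were full GALK reaction for no effect and reaction lacking GALK for full effect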
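Human GALK (5 nM) was incubated with 35 uM ATP and 100 uM galactose in 20 mM HEPES pH 8.0 with MgCl2, NaCl, DTT and BSA for 1 h at room temperature. Remaining ATP was measured by Kinase-Glo Plus luminescence.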
B2AR arrestin ag = qHTS assay of beta-arrestin-biased ligands of beta2-adrenergic receptor: NCGC Sytravon Library Screen; HTLA Tango cells, beta-arrestin recruitment, luciferase luminescence, 18 h; Potency, µM (highest dose often 46.1 µM), most hits filed as activators; 44,000 tested, under 10 active;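 also: potency is read from the fitted curve at half-maximal effect; 0% = DMSO and full agonism = EC100 isoproterenol or metaproterenol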
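Ligand-induced beta-arrestin recruitment to recombinant beta2-AR is measured via a tTA-driven luciferase reporter in Tango cells after 18 hr compound exposure at 37 degrees C. Concentrations span up to 46 microM.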
Sfp PPTase inh = qHTS Assay for Inhibitos of Bacillus subtilis Sfp phosphopantetheinyl transferase (PPTase): Chemistry Optimization Followup; shares compounds with NTMT1 inh; purified Sfp PPTase enzyme activity, qHTS; Potency, µM (series often up to 114 µM), inactives show at the highest dose activity change, negative = inhibition, actives largely listed as inhibitors; 78% of 230 active; AID 540350, 2011
HM489 growth = qHTS for Inhibitos of Bacillus subtilis Sfp phosphopantetheinyl transferase (PPTase): Chemistry Optimization Followup in B. Subtilis HM489; 50% of 220 active; shares compounds with NTMT1 inh; B. subtilis HM489 (acpS-) growth, BacTiter-Glo, 5 h; Potency, µM (doses to about 114 µM), inactives show top-dose activity change, negative = inhibition, usual class: inhibitors
Sfp gel opt = Gel-Based Assay for Inhibitos of Bacillus subtilis Sfp phosphopantetheinyl transferase (PPTase): Chemistry Optimization Followup | purified Sfp PPTase, gel-based product detection | Potency, µM (top dose mostly 250 µM), inactives show at the top dose activity change, negative = inhibition, hits mostly inhibitors | 54% of 220 active | shares compounds with NTMT1 inh
Sfp SAR2 = qHTS Assay for Inhibitors of Bacillus subtilis Sfp phosphopantetheinyl transferase (PPTase): SAR Round 2; purified Sfp enzyme, PPTase activity, qHTS; Potency, µM (highest dose often 57.1 µM), for inactives: at the top dose activity change, negative = inhibition, hits mostly inhibitors; AID 602370, 2012; shares compounds with NTMT1 inh; 87% of 230 active
USP2 K63 confirm = Confirmation Assay for Inhibitors of Ubiquitin-specific Protease USP2a Using CHOP2 as the Reporter: K633; shares compounds with NTMT1 inh; USP2 cleavage of DiUb K63-3IQF, fluorescence kinetic; Potency, µM (doses to about 57.5 µM), inactives show at the top dose activity change, negative = inhibition, usual class: inhibitors; 80% of 30 active; AID 652172, 2013
Casp6 counter = qHTS for Inhibitors of Ubiquitin-specific Protease USP2a Using CHOP2 as the Reporter: Caspase 6 Assay | activity change, negative = inhibition, % at 46.1 µM | 30 tested, under 10 active | Caspase 6 enzyme, Caspase-Glo 6 luminescence | shares compounds with NTMT1 inh
HSD17B4 inh = Extended Characterization of HPGD Inhibitors: Counterscreen Against HSD17b4 | shares compounds with NTMT1 inh | purified HSD17B4, estradiol/NAD+, NADH fluorescence | Potency, µM (series often up to 57.1 µM), without a hit: at the highest dose activity change, negative = inhibition, actives largely listed as inhibitors | 10% of 230 active | AID 743187, 2013
ALDH1A1 counter = Extended Characterization of HPGD Inhibitors: Counterscreen Against ALDH1A1 | shares compounds with NTMT1 inh | recombinant ALDH1A1, NADH fluorescence, propionaldehyde/NAD+ | Potency, µM (doses to about 57.1 µM), for the others: at the top dose activity change, negative = inhibition, actives largely listed as inhibitors | 93% of 230 active
NNMT counter = Counterscreen qHTS for Inhibitors of N-terminal methyltransferase 1 (NTMT1): NNMT MTaseGlo assay | shares compounds with NTMT1 inh | NNMT MTase-Glo luminescence, SAH detection | Potency, µM (top dose mostly 57.1 µM), inactives show at the highest dose activity, negative = inhibition, hits mostly inhibitors | 10% of 120 active | AID 1645878, 2021
Target sequence (P40261 whole entry, looked up): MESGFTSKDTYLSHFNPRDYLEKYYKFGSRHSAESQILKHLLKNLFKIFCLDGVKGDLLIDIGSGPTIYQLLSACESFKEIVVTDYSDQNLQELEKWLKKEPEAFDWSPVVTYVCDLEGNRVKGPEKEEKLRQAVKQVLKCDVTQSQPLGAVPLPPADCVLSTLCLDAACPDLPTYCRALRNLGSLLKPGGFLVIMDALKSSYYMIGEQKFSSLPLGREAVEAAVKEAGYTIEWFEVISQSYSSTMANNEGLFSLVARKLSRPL
The depositor's hits bear a star; ! = a repeat was not active; [ ] = remark or other dose. Calls follow the shape of the dose curve; as a rule, active = well fitted curve in the direction sought with a large enough effect; inconclusive = small, poorly fitted or top-dose-only effect, or another doubt; inactive = no such curve, though single readings can be large; an effect the other way counts as inactive or inconclusive.

Results for CCC(=O)Nc1cc(-c2nc3cc(C)cc(C)c3o2)ccc1C ?
PTAP-TSG101 blk: inactive; NTMT1 inh: 3%; FH mod: -2%; GALK inhibitor: -2%; B2AR arrestin ag: inactive

Results for O=C1CCc2cc(S(=O)(=O)Nc3ccc(F)c(Cl)c3)c(F)cc2N1 ?
NTMT1 inh: inconclusive; FH mod: 4%

Results for COCCOCCOc1ccc(C2=N[C@@](C)(C(=O)O)CS2)c(O)c1 ?
NTMT1 inh: 7%[57.5 µM]; FH mod: inconclusive

Results for COc1cc(Cl)ccc1C(=O)Nc1nc(-c2ccccc2)cs1 ?
NTMT1 inh: 8%[57.5 µM]

What do the screens show for `Cc1ccc(S(=O)(=O)Nc2cc(Cl)ccc2C(=O)Nc2nc(-c3ccccc3)cs2)cc1`?
NTMT1 inh: 27µM*!; FH mod: -11%[53.3 µM]; USP2 K63 confirm: 1.7µM*; Casp6 counter: -12

What do the screens show for `O=C(NCCN1CCCC1)c1cc(-c2ccc(CN3CCOCC3)cc2)nc2ccc(F)cc12`?
NTMT1 inh: -16%[29.8 µM]; FH mod: 10%[53.3 µM]; NNMT counter: -14%[28.6 µM]

How did Cc1ccnc(NC(=S)NCCN(C)c2cccc(C(F)(F)F)c2)c1 do in these assays?
NTMT1 inh: -3%; Sfp PPTase inh: inconclusive; HM489 growth: 3%; Sfp gel opt: -11%; Sfp SAR2: inconclusive; HSD17B4 inh: -5%; ALDH1A1 counter: 15µM*

How did Cc1cc(-c2nnc3n2CCCCC3)c(C)n1-c1cccc(C#N)c1 do in these assays?
NTMT1 inh: 18%; HSD17B4 inh: 0%; ALDH1A1 counter: inconclusive

Results for Cc1ccc(S(=O)(=O)Nc2ccccc2C(=O)Nc2nc(-c3ccc(Cl)cc3)cs2)cc1 ?
NTMT1 inh: -5%; USP2 K63 confirm: 4%; Casp6 counter: -7

What do the screens show for `Cc1cc(C)nc(/N=C(\NC#N)N2CCN(c3cccc(C(F)(F)F)c3)CC2)c1`?
NTMT1 inh: 3%; Sfp PPTase inh: inconclusive; HM489 growth: 42µM*; Sfp gel opt: inconclusive; Sfp SAR2: inconclusive; HSD17B4 inh: -9%; ALDH1A1 counter: 24µM*

What do the screens show for `Cc1cc(C)nc(Nc2nnc(N3CCN(c4cccc(C(F)(F)F)c4)CC3)s2)c1`?
NTMT1 inh: 6%[57.5 µM]; Sfp PPTase inh: inconclusive; HM489 growth: 42µM*; Sfp gel opt: -20%; Sfp SAR2: 14µM*; HSD17B4 inh: -20%; ALDH1A1 counter: 22µM*

What do the screens show for `Cc1cc(C(=O)Nc2nc3cccc(Cl)c3n2C2CCCCN(C(=O)/C=C/CN(C)C)C2)ccn1` (stereo not given)?
NTMT1 inh: inconclusive; FH mod: 22%

How did Cc1ccc(S(=O)(=O)Nc2ccccc2C(=O)Nc2nccs2)cc1 do in these assays?
NTMT1 inh: 25%; USP2 K63 confirm: inconclusive; Casp6 counter: 17

How did Fc1cc(-c2cccc3ncc(-c4cnn(C5CCNCC5)c4)nc23)cc(F)c1CN1CCOCC1 do in these assays?
NTMT1 inh: 18µM*!; FH mod: 3%; NNMT counter: -19%

Results for O=c1c2ccccc2nc2sc(NCc3ccc(Sc4ccccc4)cc3)nn12 ?
NTMT1 inh: 9%

How did Cc1ccc(S(=O)(=O)Nc2cnccc2C(=O)Nc2ccncc2)cc1 do in these assays?
NTMT1 inh: inconclusive; USP2 K63 confirm: -12%; Casp6 counter: -21
